Assay outcomes (PubChem BioAssay)
aSyn UTR act: Activators via SNCA 5'UTR binding, MLPCN. alpha-synuclein 5'UTR reporter, activators screen. activity score, % (tested at 7.5 µM), hits read low. 7.1% of 300,000 active; in the data active = activity score below about -60%
Each line names hits and unclear results; the compound was inactive in the other large screens. The list is a sample of the results.

COC(=O)C(O)(c1ccc(NC(=S)NC(=O)c2ccccc2)cc1)C(F)(F)F (stereo not given)	aSyn UTR act -79.9
CN1C(=O)/C(=C\c2ccc(N3CCCCC3)o2)C(=O)NC1=S	aSyn UTR act -162.2
c1ccc2sc(NC3=NCCN3)nc2c1	aSyn UTR act -103.3
[O-]c1ccccc1-[n+]1c(-c2ccccc2)cc(-c2ccccc2)cc1-c1ccccc1	none
CCN(CC)c1ccc(C=C2C(=O)N(C)C(=S)N(C)C2=O)o1	aSyn UTR act -86.2
C[C@@H]1C[C@H]2OC(=O)C3(CO3)[C@H]2[C@H](O)[C@]2(C)C(=O)C3OC3[C@@H]12 (stereo not given in full)	aSyn UTR act -62.5
Cc1nc2c(=O)n(C)c(=O)nc-2n(C)n1	none
Cc1nc2ccccc2c(=O)n1-c1ccc(Cl)c(Cl)c1	aSyn UTR act -137.6
CC(C)[C@]12O[C@H]1[C@@H]1O[C@]13[C@]1(O[C@H]1C[C@H]1C4=C(CC[C@@]13C)C(=O)OC4)[C@@H]2O	none
O=C(NC1CCCCC1)Oc1cc2oc(=O)sc2cc1Cl	aSyn UTR act -62.2
C=CCN1C(=O)NC(=O)/C(=C/C=C/c2ccccc2)C1=O	aSyn UTR act -69.5
O=C1NC(=O)N(Cc2ccco2)C(=O)/C1=C/C=C/c1ccco1	aSyn UTR act -288.4
CN(C)c1ccc(/C=C/C=C/c2sc3ccccc3[n+]2C)cc1	none
COc1ccc(P2(=O)Nc3ccccc3N2)cc1	aSyn UTR act -139.5
COc1ccc(NC2=NC(C)(C)CS2)cc1	aSyn UTR act -139.7
O=C(/C=C/c1ccccc1)c1c(O)n(CCc2ccccc2)c(=O)[nH]c1=O	aSyn UTR act -83.5
CC(C)(C)c1ccc(CSc2cnn(C(C)(C)C)c(=O)c2Cl)cc1	none
CCOC(=O)C(O)(c1ccc(NC(=O)NC2CCCCC2)cc1)C(F)(F)F (stereo not given)	aSyn UTR act -83.4
C=C1C(=O)O[C@@H]2C[C@@H](C)[C@@H]3C=CC(=O)[C@@]3(C)[C@@H](O)[C@H]12	none
Nc1ccccc1C(=O)OCc1ccc([N+](=O)[O-])cc1	aSyn UTR act -82.6
COc1cc(C=C2C(=O)NC(=O)NC2=O)ccc1OS(=O)(=O)c1ccccc1[N+](=O)[O-]	aSyn UTR act -96.2
CCN1/C(=C\C=C\C2=[N+](CC)c3ccccc3C2(C)C)C(C)(C)c2ccccc21	none
COc1ccc2nc(NC3=NCCN3)sc2c1	aSyn UTR act -209.1
O=C1NC(=O)N(Cc2ccccc2)C(=O)/C1=C\C=C\c1ccco1	aSyn UTR act -222.0
CN(C)C(=O)On1c(-c2ccccc2)nc2ccc(Cl)cc21	aSyn UTR act -71.1
CC(=O)Nc1ccc(OC(=O)N2CCCCC2)cc1	none
CCN(CC)c1ccc(/C=C2\C(=O)NC(=S)N(C)C2=O)o1	aSyn UTR act -115.0
Cc1nc2ccccc2c(=O)n1-c1ccc([N+](=O)[O-])cc1	aSyn UTR act -121.0
O=C(CSc1ccccc1)N1CCC2(CC1)OCCO2	aSyn UTR act -92.2
C=CCN1C(=O)NC(=O)/C(=C/c2ccc(OC)c(COc3ccc(NC(C)=O)cc3)c2)C1=O	aSyn UTR act -63.8
C[C@@H]1O[C@@H](O[C@H]2C[C@@H](O)[C@]3(CO)[C@H]4[C@H](O)C[C@]5(C)[C@@H](C6COC(=O)C6)CC[C@]5(O)[C@@H]4CC[C@]3(O)C2)[C@H](O)[C@H](O)[C@H]1O (stereo not given in full)	none
CCOC(=O)c1cc2c(cn1)[nH]c1ccccc12	aSyn UTR act -142.5
CC[C@@]1(O)C(=O)OCc2c1cc1n(c2=O)Cc2cc3c(NC(=O)CN)cccc3nc2-1	none
CCOc1ccccc1-n1c(O)c(C=Nc2ccc(N(CC)CC)cc2)c(=O)[nH]c1=O	aSyn UTR act -65.5
CCN1CCN(c2nc3ccccc3s2)CC1	aSyn UTR act -131.4
Nc1ncnc2c1ccn2[C@@H]1O[C@H](CO)[C@@H](O)[C@H]1O	none
CCOC(=O)c1c(N)n(CCCOC(=O)c2ccco2)c2nc3ccccc3nc12	none
CCc1ccc(NC(=O)CCNC(=O)N2C[C@H]3C[C@@H](C2)c2cccc(=O)n2C3)cc1	aSyn UTR act -69.6
CN(C)c1ccc(/C=C/[N+](=O)[O-])cc1	aSyn UTR act -73.9
CC(Cc1ccccc1)/[N+]([O-])=C\c1ccc(C(F)(F)F)cc1 (stereo not given)	aSyn UTR act -119.0
C=C(C=O)C[C@@H]1C[C@H](O)C2OC3C[C@]4(C)OC5/C=C\CC6OC7C(CC=CCC6OC5CCCC4OC3CC2O1)OC1CC2OC3CC(=O)OC3C[C@@H](C)C[C@@]2(C)OC1C[C@@H]7C (stereo not given in full)	none
CNc1ccc2oc(C[C@H]3O[C@@]4(CC[C@H]3C)O[C@H]([C@H](C)C(=O)c3ccc[nH]3)[C@H](C)C[C@H]4C)nc2c1C(=O)O	none
Clc1ccccc1Nc1ncnc(-n2cccc2)n1	aSyn UTR act -160.0
Cc1cc([N+](=O)[O-])c2ccccc2[n+]1[O-]	none
Cc1ccc(C[n+]2c(-c3ccc(C)cc3)cc(-c3ccc(C)cc3)cc2-c2ccc(C)cc2)cc1	none
